This passage reports Potency and outcome results from PubChem BioAssay (Tox21).

The nature of assay [1]: qHTS assay to identify small molecule agonists of the vitamin D receptor (VDR) signaling pathway - cell viability counter screen (AID 743224). Note: nearly all actives have a fitted effect of over 50% in size. Note: potency is the fitted concentration of half-maximal effect. Put shortly: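 VDR-bla cells were preincubated 4 h at 37C/5% CO2, then exposed to compounds for 16 h. After the 2 h room-temperature bla FRET read, CellTiter-Glo was added to the same wells and luminescence read after 30 min.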
(qHTS replaces the single test concentration by a dilution series.)

The nature of assay [2]: qHTS assay to identify small molecule agonists of the NFkB signaling pathway - cell viability counter screen (AID 1159515; calls by dose curve; note: nearly all actives have a fitted effect of over 55% in size; note: potency is the fitted concentration of half-maximal effect). Put shortly: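 NFkB-bla ME-180 cells, 2,000/well, were plated overnight at 37 C, 5% CO2, then exposed to compounds in DMSO for 5 hr. After the bla FRET read, CellTiter-Glo was added to the same wells; luminescence was read after 30 min at room temperature.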

Assay [3] is described as follows: qHTS assay to identify small molecule agonists of the endoplasmic reticulum stress response signaling pathway - cell viability counter screen (AID 1159517; calls by dose curve; note: nearly all actives have a fitted effect of over 50% in size; note: potency is the fitted concentration of half-maximal effect). Put shortly:
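Luminescence readout: CellTiter-Glo, 30 min RT, same wells as the ESRE-bla reporter read. HeLa ESRE-bla, 1,500 cells/well, o/n 37 C; cpd 5 hr 37 C/5% CO2.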

A short description of assay [4]: qHTS assay to identify small molecule antagonists of the retinoid-related orphan receptor gamma (ROR-gamma) signaling pathway - cell viability counter screen (AID 1159520). Note: nearly all actives have a fitted effect of over 50% in size. Note: potency is the fitted concentration of half-maximal effect. Put shortly:
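Tet-on ROR gamma CHO cells (1,000/well) were plated 4 hr, given compounds in DMSO for 2 hr at 37 C, then induced with 1 uM final doxycycline for 16 hr. Viability was read as ATP by CellTiter-Glo luminescence after 30 min.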

Assay [5] concerns the target Nuclear receptor ROR-gamma (Homo sapiens) (UniProt P51449). Nature of the assay: qHTS assay to identify small molecule antagonists of the retinoid-related orphan receptor gamma (ROR-gamma) signaling pathway (AID 1159521; note: nearly all actives have a fitted effect of over 50% in size; note: potency is the fitted concentration of half-maximal effect). Put shortly:
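Inducible-expression reporter assay: doxycycline (1 uM final) switched on RORγ in CHO cells bearing a ROR response element-luciferase construct, with test compounds present from 2 h beforehand. Decreased luminescence after 16 h defined antagonist activity.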

Assay [6] can be described thus: qHTS assay to identify small molecule agonists of the RXR signaling pathway - cell viability counter screen (AID 1159529). Note: nearly all actives have a fitted effect of over 50% in size. Note: potency is the fitted concentration of half-maximal effect. Summed up:
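Counter screen: CellTiter-Glo luminescence. Cells: RXR-alpha-UAS-bla HEK 293T. Medium: 2% charcoal-stripped FBS. Treatment: 16 h, 37 C. Reagent incubation: 30 min, RT.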

Assay [7] in a line: qHTS assay to identify small molecule antagonists of the retinoid acid receptor (RAR) signaling pathway - cell viability counter screen (AID 1159551). Note: nearly all actives have a fitted effect of over 35% in size. Note: potency is the fitted concentration of half-maximal effect. Summed up:
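C3RL4 cells were seeded overnight at 37 C, then treated with compounds plus 1 uM (final) retinol for 6 h at 37 C. Viability was read as ATP by CellTiter-Glo luminescence after 30 min at room temperature.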

Assay [8] in a line: qHTS assay to identify small molecule antagonists of the retinoic acid receptor (RAR) signaling pathway (AID 1159552; note: nearly all actives have a fitted effect of over 50% in size; note: potency is the fitted concentration of half-maximal effect). Summed up: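 Antagonism of retinol-induced RARE reporter activity was measured in C3RL4 cells. Exposure to compounds and 1 uM final retinol lasted 6 hr at 37 C, with luminescence as endpoint.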
A short description of assay [9]: qHTS assay to identify small molecule agonists of the AP-1 signaling pathway - cell viability counter screen (AID 1159525; calls by dose curve; note: nearly all actives have a fitted effect of over 55% in size; note: potency is the fitted concentration of half-maximal effect). Summed up: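 ME-180 AP-1-bla, 2500 cells/well, Opti-MEM + 0.5% dialyzed FBS; overnight 37 °C; cpd 15-pt titration, 5 h 37 °C; CellTiter-Glo 30 min RT; luminescence read; normalised to TOAB and DMSO controls.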
A short description of assay [10]: qHTS assay to identify small molecule agonists of the AP-1 signaling pathway (AID 1159526; calls by dose curve).
Assay [11] is described as follows: qHTS assay to identify small molecule agonists of the retinoic acid receptor (RAR) signaling pathway (AID 1159553). Note: potency is the fitted concentration of half-maximal effect. The note with it: C3RL4 RARE luciferase reporter, agonist, 6 h; activation: at 73.3 µM (top of the series) unless noted. Put shortly: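 C3RL4 cells carrying a RARE luciferase reporter were plated overnight at 37 C, then exposed to compounds in DMSO for 6 hr at 37 C and 5% CO2. Luminescence was read 30 min after luciferase reagent addition at room temperature.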

The nature of assay [12]: qHTS assay to identify small molecule antagonists of the vitamin D receptor (VDR) signaling pathway - cell viability counter screen (AID 743225). Note: nearly all actives have a fitted effect of over 50% in size. Note: potency is the fitted concentration of half-maximal effect. Summed up:
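Same-well multiplex: following 16 h treatment of HEK 293T cells carrying a UAS-driven beta-lactamase reporter with compound and agonist (3 nM final), and a 2 h FRET substrate step, CellTiter-Glo was added and luminescence read after 30 min.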

Assay [13] addresses Retinoic acid receptor RXR-alpha (Homo sapiens) (UniProt P19793). The experiment in a line: qHTS assay to identify small molecule agonists of the RXR signaling pathway (AID 1159527; calls by dose curve; note: nearly all actives have a fitted effect of over 35% in size). Summed up: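 Compounds in DMSO were added to RXR-alpha-UAS-bla HEK 293T cells kept in 2% charcoal-stripped serum, and incubated 16 hr at 37 C with 5% CO2. Reporter signal came from a 2 hr B/G FRET substrate step.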

Assay [14] is described as follows: qHTS assay to identify small molecule antagonists of the estrogen related receptor (ERR) signaling pathway - cell viability counter screen (AID 1224818).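 Note: viability measured after 17.5 h of compound exposure.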 Summed up:
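ERR reporter cells plated 6 h at 37 C/5% CO2, then compounds in DMSO pin-transferred and incubated 17.5 h at 37 C. Viability read as CellTiter-Fluor fluorescence after 30 min at 37 C.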

The nature of assay [15]: qHTS assay to identify small molecule antagonists of the estrogen related receptor signaling pathway with the pleiotropic PPARgamma coactivator (PGC) cell viability counter screen (AID 1224822). Put shortly: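 PGC/ERR cells were seeded at 2,000 cells/well, rested 6 h at 37 C/5% CO2, then given compounds in DMSO by pin tool and incubated 17.5 h at 37 C. Viability came from CellTiter-Fluor fluorescence after 30 min.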

Assay [16] in a line: qHTS assay to identify small molecule agonists of the endoplasmic reticulum stress response signaling pathway (AID 1159516; active = well fitted activation curve with a large enough effect in the signal ratio in the repeat runs, not every such curve was filed as active; the % refers to the signal ratio). Summed up: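 CellSensor ESRE-bla HeLa cells, carrying a beta-lactamase reporter driven by the ER stress response element, were plated overnight and exposed to compounds for 5 hr at 37 C. Reporter activity was read as FRET substrate fluorescence after 2 hr at room temperature.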

Several values for one entry are separate records, joined by “and”; a condition that tells them apart may be missing. Identical values can stand only once. Records with an inconclusive call do not appear. A structure can be active in one record and inactive in another. Activity calls are given as the source filed them. Unless noted, calls come from the whole dose curve; as a rule, active = well fitted curve in the direction sought with a large enough effect in the repeat runs; inconclusive = weak or mixed curves; inactive = no such curve, though single readings can be large; an effect the other way counts as inactive or inconclusive.

Chain of Retinoic acid receptor RXR-alpha (Homo sapiens) (P19793 whole entry, looked up): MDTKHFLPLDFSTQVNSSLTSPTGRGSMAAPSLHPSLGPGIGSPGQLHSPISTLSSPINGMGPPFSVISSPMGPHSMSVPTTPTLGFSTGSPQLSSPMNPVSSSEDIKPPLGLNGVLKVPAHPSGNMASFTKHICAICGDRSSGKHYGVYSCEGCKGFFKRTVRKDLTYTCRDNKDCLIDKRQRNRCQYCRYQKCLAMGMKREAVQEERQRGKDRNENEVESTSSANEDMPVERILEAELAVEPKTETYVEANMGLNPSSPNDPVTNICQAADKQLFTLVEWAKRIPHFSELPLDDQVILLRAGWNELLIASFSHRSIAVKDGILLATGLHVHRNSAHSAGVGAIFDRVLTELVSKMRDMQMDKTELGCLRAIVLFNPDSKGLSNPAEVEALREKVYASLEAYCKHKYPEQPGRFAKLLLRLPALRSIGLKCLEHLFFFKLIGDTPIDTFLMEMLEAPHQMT

For `CN(C)c1ccc(C(=C2C=CC(=[N+](C)C)C=C2)c2ccc(N(C)C)cc2)cc1`, the Potency in assay [1] is 4.87 µM (active) and 4.9 µM (active) and 11.9 µM (active); in [2], 24.4 µM (active); in [3], 12.3 µM (active) and 9.52 µM (active); in [4], 6.08 µM (active) and 13.7 µM (active) and 5.31 µM (active); in [5], 1.36 µM (active) and 1.54 µM (active) and 2.66 µM (active); in [6] it was 13.7 µM (active) and 19.5 µM (active) and 19 µM (active). Further, the Potency in assay [7] is 17.1 µM (active) and 27.3 µM (active) and 23.7 µM (active); in assay [8], 7.66 µM (active) and 2.17 µM (active) and 3.76 µM (active).

Consider `CN(C)Cc1ccccc1O`, for which the Potency result in assay [1], in assay [2], in [4], in [5], in assay [9] and in [10] was “inactive” each time. For the same molecule, the Potency entry in [6], in [7], in [8] and in [11] was “inactive” throughout.

As to `Nc1ccc(C(=O)O)c(O)c1`, the Potency result in [1], in [12], in assay [2], in assay [3], in assay [4] and in assay [9] was “inactive” in each case. Besides, the Potency result in assay [10], in [7], in assay [8] and in [11] was “inactive” in each case.

Regarding `CC1(C)CCC[C@]2(C)[C@H]3CCO[C@]3(C)CC[C@@H]12`, the Potency result in assay [2], in assay [5], in assay [9], in assay [10], in [6] and in [7] was “inactive” each time. For the same molecule, the Potency entry in assay [8] and in [11] was “inactive” each time.

For the molecule `CCC(C)(CCC(C)C)C(=O)[O][Sn]([CH3])([CH3])[O]C(=O)C(C)(CC)CCC(C)C` (stereo not given), the Potency entry in [1], in assay [2], in assay [3], in assay [4], in assay [9] and in assay [10] was “inactive” each time. For the same molecule, in assay [7], the Potency entry is “inactive”. The Potency in [5] was 27.3 µM (active).

With `CCCCC(CC)COC(=O)CCCCC(=O)OCc1ccccc1` (stereo not given), the Potency result in assay [1], in assay [2], in assay [3], in assay [4], in [9] and in assay [10] was “inactive” each time. Besides, the Potency result in assay [13], in assay [6], in assay [7], in assay [8] and in assay [11] was “inactive” throughout.

In the case of `CC(C)=CCNc1ncnc2c1ncn2[C@@H]1O[C@H](CO)[C@@H](O)[C@H]1O`, the Potency is 11.9 µM (active) in [1]; 8.49 µM (active) in assay [2]; 13.4 µM (active) in [3]; 13.3 µM (active) in [5]; 6.01 µM (active) in assay [9]; 13.3 µM (active) in [7]. In addition, the Potency in assay [8] was 23.7 µM (active). The Potency entry in assay [10] is “inactive”.

Regarding `O=C(O)Cc1ccccc1Nc1c(Cl)cccc1Cl`, the Potency result in assay [1], in assay [12], in [2], in [4], in [5] and in assay [9] was “inactive” each time. Moreover, the Potency result in [10], in [6], in assay [7] and in [15] was “inactive” in each case. Besides, the result in assay [14] was inactive.

Regarding `CCCCCCC1CCCC(=O)O1` (stereo not given), the Potency entry in assay [1], in assay [12], in assay [2], in [4], in [5] and in assay [9] was “inactive” throughout. Further, the Potency result in assay [10], in [6], in [7], in assay [8] and in assay [11] was “inactive” in each case.

Consider `CC(C)=CCC1=C(O)c2ccccc2C(=O)C1=O`, for which the Potency result in assay [1], in [16], in assay [3], in assay [9], in assay [6] and in assay [7] was “inactive” throughout. Besides, the Potency entry in [8] and in assay [11] was “inactive” in each case. In addition, the Potency in assay [5] is 13.6 µM (active).

`COc1cc(C)ccc1O`: the Potency result in assay [1], in assay [12], in [2], in assay [4], in assay [5] and in [9] was “inactive” each time. Further, the Potency entry in assay [10], in [13], in [6], in [7], in assay [8] and in assay [11] was “inactive” each time.

For the molecule `Cc1cccc(C(=O)O)c1O`, the Potency result in [12], in [2], in assay [3], in assay [5], in assay [9] and in [10] was “inactive” in each case. In addition, the Potency entry in [7], in assay [8] and in assay [11] was “inactive” throughout.

Turning to `CCCCCCCCCCCCCC[N+](C)(C)Cc1ccccc1`, the Potency in assay [1] is 24.9 µM (active); in [12], 24.9 µM (active) and 16.9 µM (active); in assay [2], 49.7 µM (active); in assay [5], 24.7 µM (active) and 26.6 µM (active) and 20 mM (active); in assay [9], 23.9 µM (active); in assay [6], 7.03 µM (active) and 5.35 µM (active) and 2.51 mM (active). For the same molecule, the Potency in [7] is 69.6 µM (active) and 29.8 µM (active) and inactive.

Consider `CC(=O)OCC=C(C)C`, for which the Potency entry in [1], in assay [12], in [2], in assay [3], in assay [5] and in [9] was “inactive” in each case. Also, the Potency result in assay [10], in assay [13], in assay [6], in assay [7], in assay [8] and in assay [11] was “inactive” throughout.

Regarding `COc1cc(/C=C/c2ccccc2)oc(=O)c1`, the Potency result in assay [12], in assay [16], in assay [5], in [9], in assay [10] and in [7] was “inactive” throughout. Besides, the Potency entry in assay [8] was “inactive”. In addition, the Potency in [11] is 0.564 µM (active).

On to `O=C1CCc2ccc(OCCCCN3CCN(c4cccc(Cl)c4Cl)CC3)cc2N1`, for which the Potency in [1] is 11.9 µM (active); in [12] it was 10.7 µM (active); in assay [6], 23.9 µM (active). Also, the Potency result in assay [16], in assay [4], in [9], in assay [7], in [8] and in [11] was “inactive” in each case.

`CCC(C)n1ncn(-c2ccc(N3CCN(c4ccc(OC[C@H]5CO[C@](Cn6cncn6)(c6ccc(Cl)cc6Cl)O5)cc4)CC3)cc2)c1=O` (stereo not given in full): the Potency entry in assay [1], in assay [12], in assay [3], in assay [4], in assay [9] and in assay [10] was “inactive” throughout. The Potency entry in assay [7] and in assay [11] was “inactive” in each case. In addition, the Potency in assay [5] is 1.19 µM (active).
